High-throughput results deposited in PubChem BioAssay by National Center for Advancing Translational Sciences (NCATS).
HT1080 IDH1KD tx: HT-1080 IDH1 knockdown cell toxicity (counter line). HT-1080 IDH1 knockdown viability, ATP luminescence, 48 h. Potency, µM (top dose mostly 46.1 µM), usual class: cytotoxic. hit rate 2% among 360,000. AID 686971
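% activity derives from luminescence (CellTiter-Glo), normalised to DMSO and no-cell wells. HT-1080-IDH1KD cells, 750/well, had 48 h compound exposure at 37 °C.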
TDP1 cell CPT: growth inhibition of DT40 Tdp1-/-;hTDP1 cells with camptothecin (screen for TDP1 inhibitors). chicken DT40 Tdp1-/-;hTDP1 cells + 20 nM CPT, ATP luminescence, 48 h. Potency, µM (top dose mostly 46.2 µM), most hits filed as inhibitors. AID 686979. hit rate 12% among 420,000; note: nearly all actives have a fitted effect of over 55% in size
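Chicken DT40 Tdp1-/- cells complemented with human TDP1, 400 cells/well, exposed to compounds plus 20 nM camptothecin for at least 48 h at 37 C; viability read as ATP content by CellTiter-Glo luminescence.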
HT1080-NT tox: kills 2HG-producing HT-1080-NT fibrosarcoma cells; HT-1080-NT fibrosarcoma viability, CellTiter-Glo ATP luminescence, 48 h; Potency, µM (top dose mostly 46.1 µM), usual class: cytotoxic; hit rate 1.6% among 360,000;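 note: NT is the 2HG producing partner of a matched IDH1 knockdown line; nearly all actives have a fitted effect of over 55% in size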
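Viability by CellTiter-Glo luminescence after 48 h compound exposure at 37C of HT-1080-NT cells (750/well, RPMI, 5% FBS). % activity scaled between DMSO wells and medium-only wells, then curve-fitted and categorized by curve class.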
IL1B secr inh: blocks inflammasome-driven IL-1 beta release; THP-1 LPS/ATP IL-1B secretion, AlphaLISA, 16 h; stronger effect = lower value; activity change, % at 57.5 µM; hit rate 4.7% among 360,000; in the data active = activity change below about -50%; inconclusive = mostly about -30% to -49%
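Secreted IL-1B measured by AlphaLISA bead assay after 16 h compound exposure of THP-1 cells; compounds (final up to 57.5 uM) added 1 h before LPS (250 ng/mL) and ATP (1.25 mM) stimulation; lower signal means less secretion.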
ELG1 DNA repair: inhibitors of ELG1-dependent DNA repair in HEK293T cells | hit rate 2.3% among 330,000 | Potency, µM (doses to about 46.1 µM), actives largely listed as inhibitors | HEK293T ELG1-luciferase reporter, luminescence, 16 h; DNA damage induced by 5-fluorouridine; note: nearly all actives have a fitted effect of over 55% in size
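DMSO vehicle served as the neutral condition. Each well held 2,000 cells given 5-fluorouridine plus compound; after 16 hr at 37 °C/5% CO2, ONE-Glo was added and luciferase measured 30 min later.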
DT40 TDP1 no CPT: qHTS for Inhibitors of human tyrosyl-DNA phosphodiesterase 1 (TDP1): qHTS in cells in absence of CPT | Potency, µM (series often up to 46.2 µM), most hits filed as inhibitors | DT40 Tdp1-/- hTDP1 cells, no CPT, ATP luminescence, 48 h | AID 686978, 2013 | hit rate 15% among 420,000; note: nearly all actives have a fitted effect of over 55% in size
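DT40 Tdp1-/-;hTDP1 cells, no CPT (DMSO vehicle only), 400 cells/well; compounds pin-transferred; ≥48 hr, 37 °C; CellTiter-Glo 30 min RT dark, luminescence read.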
A number is an active result; [ ] = remark or other dose. The list is not random: actives were taken first. Their share in the collection is about 19%. Unless noted, calls come from the whole dose curve; as a rule, active = well fitted curve in the direction sought with a large enough effect; inconclusive = small, poorly fitted or top-dose-only effect, or another doubt; inactive = no such curve, though single readings can be large; an effect the other way counts as inactive or inconclusive.

COC(=O)[C@]12CCCCC=C1N(Cc1ccc3c(c1)OCO3)C(=O)[C@H](CC(=O)NCCCN1CCCC1=O)C2 was read as HT1080 IDH1KD tx inactive, TDP1 cell CPT inconclusive, HT1080-NT tox inactive, IL1B secr inh inactive and DT40 TDP1 no CPT inconclusive.
C=CCN1C(=O)[C@@H]2Cc3c([nH]c4ccccc34)C(c3ccc(O)cc3)N2C1=S (stereo not given in full) was read as HT1080 IDH1KD tx inactive, TDP1 cell CPT inconclusive, HT1080-NT tox inactive, IL1B secr inh inactive, ELG1 DNA repair inactive and DT40 TDP1 no CPT 16µM.
`CCCN(CCC)c1ccc(/C=C/c2ccnc3ccccc23)cc1` gave TDP1 cell CPT 7.1µM and DT40 TDP1 no CPT 5µM.
CCCCCCCCCCOC(=O)Cn1c(COc2ccc(Cl)cc2)[n+](C)c2ccccc21 was read as HT1080 IDH1KD tx inactive, TDP1 cell CPT 4.1µM, HT1080-NT tox inactive, IL1B secr inh -72, ELG1 DNA repair inactive and DT40 TDP1 no CPT 4.6µM.
`O=C(CCCCCn1c(=O)[nH]c2ccccc2c1=O)N1CCN(c2cccc(C(F)(F)F)c2)CC1` gave TDP1 cell CPT 0.58µM and DT40 TDP1 no CPT 0.58µM.
For CC(C)Cn1c(N)c(C(=O)CSc2nccn2C)c(=O)n(C)c1=O the results were HT1080 IDH1KD tx inactive, TDP1 cell CPT inactive, HT1080-NT tox inactive, IL1B secr inh inactive, ELG1 DNA repair inactive and DT40 TDP1 no CPT inconclusive.
Screening Cc1c(C#N)c(N)nc2c3c(sc12)NC(=O)CC3c1ccc(Cl)cc1 (stereo not given) returned HT1080 IDH1KD tx 16µM, TDP1 cell CPT inconclusive, HT1080-NT tox 21µM, IL1B secr inh inactive, ELG1 DNA repair inconclusive and DT40 TDP1 no CPT inconclusive.
C=CCN1C(=O)C(=Cc2ccc3c(c2)CCC3)SC1=S was read as HT1080 IDH1KD tx inactive, TDP1 cell CPT inactive, HT1080-NT tox inactive, IL1B secr inh inactive and DT40 TDP1 no CPT inconclusive.
`CCOC(=O)c1c(-c2ccc(C)o2)csc1NC(=O)COC(=O)c1cccs1` gave HT1080 IDH1KD tx inactive, TDP1 cell CPT inconclusive, HT1080-NT tox inactive, IL1B secr inh inactive, ELG1 DNA repair inactive and DT40 TDP1 no CPT 18.4µM.
CC(C)CC(=O)NC(Nc1ccc([N+](=O)[O-])cc1)C(Cl)(Cl)Cl (stereo not given) was read as HT1080 IDH1KD tx inactive, TDP1 cell CPT 18µM, HT1080-NT tox inconclusive, IL1B secr inh inactive, ELG1 DNA repair inconclusive and DT40 TDP1 no CPT 23µM.
For O=C1NC[C@@H](CCCCN2C[C@H](Cc3ccccc3)N(CCc3ccc(O)cc3)C(=O)C2=O)N(CCc2ccccc2)C1=O the results were HT1080 IDH1KD tx inactive, TDP1 cell CPT inactive, HT1080-NT tox inactive, IL1B secr inh inactive and DT40 TDP1 no CPT inactive.
For CCN(CC)CCN(C)C(=O)c1ccc(-c2ccccc2)nc1N(C)C the results were TDP1 cell CPT inactive[9.04 µM] and DT40 TDP1 no CPT inactive.
`CCCCN(CCCC)C(=S)[S-].CCCCN(CCCC)C(=S)[S-].[Zn+2]` gave TDP1 cell CPT inactive and DT40 TDP1 no CPT inactive.
O=C(CN1CCN(Cc2ccccc2Cl)CC1)N/N=C/c1ccccn1 was read as HT1080 IDH1KD tx inactive, TDP1 cell CPT inconclusive, HT1080-NT tox inactive, IL1B secr inh inactive, ELG1 DNA repair inactive and DT40 TDP1 no CPT inconclusive.
For CC1=NN(c2ccccc2)C(=O)/C1=C/C=C/c1ccc(N(C)C)cc1 the results were HT1080 IDH1KD tx inactive, TDP1 cell CPT 23µM, HT1080-NT tox inactive, IL1B secr inh inactive, ELG1 DNA repair inactive and DT40 TDP1 no CPT 23µM.
`CS(=O)(=O)c1ccc(C(=O)OCC(=O)Nc2cccnc2Cl)cc1[N+](=O)[O-]` gave HT1080 IDH1KD tx inconclusive, TDP1 cell CPT 6.51µM, HT1080-NT tox inactive, IL1B secr inh -96.1, ELG1 DNA repair inconclusive and DT40 TDP1 no CPT 8.2µM.
For CC1CCCN(C(=O)c2ccc3c(=O)n(Cc4ccc5c(c4)OCO5)c(=S)[nH]c3c2)C1 (stereo not given) the results were HT1080 IDH1KD tx inactive, TDP1 cell CPT 16µM, HT1080-NT tox inconclusive, IL1B secr inh inconclusive, ELG1 DNA repair inconclusive and DT40 TDP1 no CPT 23µM.
For O=C(Nc1ccccc1F)c1ccc2c(c1)CCN2S(=O)(=O)c1ccccc1 the results were HT1080 IDH1KD tx inactive, TDP1 cell CPT inconclusive, HT1080-NT tox inactive, IL1B secr inh -69, ELG1 DNA repair inactive and DT40 TDP1 no CPT inactive.
`CN(Cc1ccccc1)C(=O)c1cccc(NC(=O)Cc2cccc(NC(=O)C3CCN(C(=O)C4CC4)CC3)c2)c1` gave HT1080 IDH1KD tx inactive, TDP1 cell CPT inconclusive, HT1080-NT tox inactive, IL1B secr inh inactive and DT40 TDP1 no CPT inconclusive.
CCOc1ccc(Oc2cc(NC(=O)c3ccco3)cc([N+](=O)[O-])c2)cc1 was read as HT1080 IDH1KD tx inactive, TDP1 cell CPT inactive, HT1080-NT tox inactive, IL1B secr inh inactive, ELG1 DNA repair inconclusive and DT40 TDP1 no CPT 16µM.
`CCc1cc2c(cc3c(=O)n(CC(=O)NCCc4ccccc4)ncn32)s1` gave TDP1 cell CPT inactive and DT40 TDP1 no CPT inactive.
For CCCN1Cc2cccc(C(=O)NC(CC(=O)OCC)c3ccc(OC(C)C)cc3)c2C1=O (stereo not given) the results were HT1080 IDH1KD tx inactive, TDP1 cell CPT inconclusive, HT1080-NT tox inactive, IL1B secr inh inactive, ELG1 DNA repair inconclusive and DT40 TDP1 no CPT 21µM.
Screening Cc1nc(NCCc2ccccc2)sc1C(=O)N(C)C returned HT1080 IDH1KD tx inactive, TDP1 cell CPT inactive, HT1080-NT tox inactive, IL1B secr inh inactive, ELG1 DNA repair inconclusive and DT40 TDP1 no CPT inconclusive.
Screening CC(C)NC(=O)Cn1ncn2c(cc3cc(F)ccc32)c1=O returned TDP1 cell CPT inactive and DT40 TDP1 no CPT inactive.
For CCOc1ccc(C(=O)N2CCN(Cc3cc(=O)n4nc(-c5ccccc5Cl)sc4n3)CC2)cc1 the results were TDP1 cell CPT inactive and DT40 TDP1 no CPT inactive.
For Cc1c(C(=O)NCC(C)C)sc2ncnc(NCC3CCCO3)c12 (stereo not given) the results were TDP1 cell CPT inactive[9.04 µM] and DT40 TDP1 no CPT inactive.
Screening CNC(=O)c1[nH]cnc1C(=O)N[C@@H](Cc1ccccc1)C(=O)OCc1ccccc1 returned HT1080 IDH1KD tx inactive, TDP1 cell CPT 15µM, HT1080-NT tox inactive, IL1B secr inh inactive, ELG1 DNA repair inconclusive and DT40 TDP1 no CPT inconclusive.
CC(C)(CNC(=S)NCCc1ccccc1)CNC(=S)NCCc1ccccc1 was read as HT1080 IDH1KD tx inconclusive, TDP1 cell CPT 8.2µM, HT1080-NT tox inconclusive, IL1B secr inh -70.1, ELG1 DNA repair inconclusive and DT40 TDP1 no CPT 29.1µM.
`Cc1c(C(=O)N2CCC3(CC2)CC(=O)c2ccccc2O3)cccc1[N+](=O)[O-]` gave HT1080 IDH1KD tx inactive, TDP1 cell CPT 18µM, HT1080-NT tox inactive, IL1B secr inh inactive, ELG1 DNA repair inconclusive and DT40 TDP1 no CPT 23µM.
For CCC(O)c1cnc(OCc2ccccc2)nc1OCc1ccccc1 (stereo not given) the results were HT1080 IDH1KD tx inactive, TDP1 cell CPT inconclusive, HT1080-NT tox inactive, IL1B secr inh inactive and DT40 TDP1 no CPT 18.4µM.
CSCCC(NC(=O)c1ccc(C(C)(C)C)cc1)C(=O)O (stereo not given) was read as HT1080 IDH1KD tx inactive, TDP1 cell CPT inactive, HT1080-NT tox inactive, IL1B secr inh inactive, ELG1 DNA repair inactive and DT40 TDP1 no CPT inactive.
